# Screening data deposited in PubChem by University of Kansas High Throughput Screening Laboratory.
# The list is not random: actives were taken first. Their share in the collection is about 3.6%.
# Pf apPOL inh = Pf-apPOL DNA polymerase inhibition | Recombinant Pf-apPOL, molecular beacon fluorescence, 1.5 h | inhibition, % at 10 µM | hit rate 0.25% among 210,000
# mHTT-CaM PPI inh = mHTT-calmodulin interaction abrogation; P42858; AlphaScreen His-mHTT/GST-CaM binding, luminescence; inhibition, % at 15 µM; hit rate 3.6% among 190,000; AID 1671202;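 also: 0% = both proteins with DMSO and 100% = one protein alone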
# Numbers without * were called inactive; i = inactive; . = not tested or not shown; ! = not active in a repeat. Rule as the data show it: active = inhibition above about 50%; inactive = the rest.
SMILES,Pf apPOL inh,mHTT-CaM PPI inh
Cc1ccc(C2CC(c3cccs3)=NN2C(=O)CN(C)C(=O)C2CCCC2)cc1 (centres undefined),-1,61*
CC(C)(C)C(=O)NC(=S)N1CCNC(=O)C1CC(=O)OC1CCCCC1 (centres undefined),-6,-6
Cc1ccc(-c2csc(Nc3ccc(C(=O)O)cc3)n2)cc1C,-5,18
COCC(=O)NCCc1ccc(OC)c(OC)c1,98*,3
COc1cc(C)c(-c2n[nH]c(C)c2Oc2ccccc2)c(O)c1,4,7
CCOc1ccc(N2CC(c3nnc(NC(=O)c4ccc(C)cc4)o3)CC2=O)cc1 (centres undefined),-2,60*
CC(C)(C)NC(=O)c1nn2c(c1Cl)NC(c1ccccc1)CC2C(F)(F)F (centres undefined),2,11
CC(C)CC1C(=O)N(Cc2cn(CCC3OCCCO3)nn2)CCS(=O)(=O)N1Cc1ccc(-c2ccncc2)cc1 (centres undefined),-2,31
Cn1c(N2CCC(C(=O)N3CCN(Cc4ccccc4)CC3)CC2)cc(=O)n(C)c1=O,1,38
Cc1cc(C)c(C)c(S(=O)(=O)N2CCN(C)CC2)c1C,-3,-4
Cc1cccc2sc(N(CCCN(C)C)C(=O)c3ccccc3Br)nc12,-4,96*
CC1NC2(C(=O)N(C/C=C/c3ccccc3)c3ccccc32)C2C(=O)N(c3ccccc3)C(=O)C12 (centres undefined),3,47
O=C(NCc1cccc(C(F)(F)F)c1)c1cc2n(n1)CCCC2,-2,-7
COc1cccc(N=Cc2c[nH]c3ccccc23)c1,2,100*
CCCCc1ccc(C2C(C#N)=C(N)SC(N)=C2C#N)s1,-1,55*
Cc1ccc(N=C2C(=O)Nc3ccccc32)c(C)c1,-4,13
CN1c2ccc(F)cc2C(=O)NC12CCN(C(=O)c1ccc(F)c(Cl)c1)CC2,-1,-2
CCOc1cccc(C2Oc3ccccc3C3CC(c4cccs4)=NN32)c1O (centres undefined),-4,50*
Cc1ccc2c(C)nc(N=C(N)N)nc2c1,5,7
CC1CCN(c2ccc(-c3nc(-c4ccc(F)cc4)no3)cn2)CC1,0,-18
O=C(CCCOc1ccc(Cl)cc1Cl)N1CCN(c2ccc(F)cc2)CC1,9,76*
CC(=O)N1CC(=O)NC(=Cc2cccnc2)C1=O,52*,.
CCn1c(N2CCC(C(=O)NCc3cccs3)CC2)cc(=O)n(C)c1=O,-3,62*
CNC(=O)c1cc2c(=O)n3cc(C)ccc3nc2n(Cc2ccco2)c1=N,15,0
COc1ccc(Cn2c(Cl)cc(=O)n(C)c2=O)cc1[N+](=O)[O-],1,1
SMILES,Pf apPOL inh,mHTT-CaM PPI inh
COc1ccc(C(=O)Nc2ccc3nn(-c4cccc(Cl)c4)nc3c2)cc1,-5,-4
CCOc1ccc(C2=NC3(CCN(C)CC3)NC(c3cc(Cl)ccc3O)C2)cc1 (centres undefined),0,9
CCN1CCN(C/C=C/c2ccccc2)CC1,-2,-6
CC(=O)Nc1ccc(-c2noc(C3CCCN(C(=O)c4ccccc4F)C3)n2)cc1 (centres undefined),0,9
O=C(Nc1ccc(NC(=O)c2cccc(Br)c2)cc1)c1ccccc1,-6,-6
O=C1CC2C=CCc3cccc(c32)CN1Cc1cccc(F)c1 (centres undefined),-4,100*
Cc1cc2c(cc1C)N[C@]1(C[C@H]3CCCC(=O)N4CC[C@@H](C1)[C@@H]34)C(=Nc1ccccc1C)N2,-1,22
CCCN(CCC)c1c([N+](=O)[O-])cc([N+](=O)[O-])c2cccnc12,-2,80*
COc1ccc(N2CCN(C(=O)c3sc4cccc(F)c4c3OC)CC2)cc1,0,64*
Cc1cccc(N2CCN(C(=O)c3ccc4c(c3)N(C)C(=O)C3CCCCN43)CC2)c1C (centres undefined),2,55*
COc1cc(/C=C2\NC(=O)NC2=O)ccc1OCC(=O)Nc1ccc(F)cc1,-4,36
Fc1ccc(C2=NCCC(c3ccccc3)O2)cc1 (centres undefined),-10,51*
Cc1ccc(C2=NN3C(C2)c2ccccc2OC32CCCCC2)o1 (centres undefined),-6,53*
O=C(CCCCCn1nnc2ccccc2c1=O)N1CCN(c2cccc(Cl)c2)CC1,-5,16
CCn1cc2c3c(cccc31)CN(C(=O)Nc1cccc(C(C)=O)c1)CC2,-1,-1
N#Cc1c(NC(=O)CO/N=C/c2ccccc2Cl)sc2c1CCCC2,0,i
O=C(CSc1cccc2cccnc12)NC1CCCCC1,-2,16
Cc1nn(C)c(C)c1CNC(=O)C1CCc2sc(C(=O)N3CCCCCC3)cc2C1 (centres undefined),-3,6
Cc1ccc(N2CCN(C(=O)c3ccccc3C)C(C)C2=O)cc1Cl (centres undefined),-3,-2
COC(=O)[C@H](C(C)C)N(Cc1cn(CC2CCCCC2)nn1)S(=O)(=O)c1ccccc1Br,13,19
CC(C)n1cc(C2=CCN(C(=O)Nc3ccccc3Cl)CC2)c2cccnc21,-4,47
CCN(CC)CCCNC(=O)Cc1cn(C)c2ccccc12,-4,5
COc1cccc(C2=NC3(CCN(C)CC3)NC(c3cc(Cl)ccc3O)C2)c1 (centres undefined),-4,52*
O=c1c(N=Cc2cccc([N+](=O)[O-])c2)cc2[nH]c3ccccc3c2n1-c1ccccc1,4,97*
CCOc1ccc(S(=O)(=O)n2nc(C)c(S(=O)(=O)N3CCCC(C)C3)c2C)cc1 (centres undefined),-1,-12
SMILES,Pf apPOL inh,mHTT-CaM PPI inh
Nc1nnc(SCC(=O)Nc2ccc3c(c2)OCO3)s1,-10,.
C[N+]1(CC(O)COc2ccc(C34CC5CC(CC(C5)C3)C4)cc2)CCCCCC1 (centres undefined),-4,91*
Cc1ccnc(N2CCCC(C(=O)NCc3ccc(F)cc3Cl)C2)n1 (centres undefined),1,-9
O=C(c1ccccc1)N1CCC(CCOc2ccccc2)CC1,-2,-1
COc1cc(/C=C(\C#N)c2nn(-c3ccccc3)c(N)c2C#N)cc(OC)c1OC,-8,49
N#Cc1c(SCC(=O)C23CC4CC(CC(C4)C2)C3)sc2c(O)cc(=O)[nH]c12,.,1
COc1ccc(C(CCN2CCN(c3ccccc3)CC2)c2c(O)cc(OC)cc2OC)cc1 (centres undefined),-7,72*
COc1ccc(Br)cc1/C=C(\C#N)c1nn(CCO)c(N)c1C#N,-1,47
COCCn1cc2c3c(cccc31)CN(C(=O)c1cccc(F)c1)CC2,-1,54*
Cc1ccc(-n2nc3c(c2NC(=O)c2cccc([N+](=O)[O-])c2)CSC3)c(C)c1,-5,0
CC1CCN(C(=O)C2CC(c3ccccc3F)=NO2)CC1 (centres undefined),-1,-9
O=C(CN1CCC(c2nc(-c3ccccc3Cl)no2)CC1)Nc1ccccc1Cl,-6,-15
